# Data published in PubChem BioAssay AID1222 (Sanford-Burnham Center for Chemical Genomics, 2008).
# Out of some 190,000 compounds screened, fewer than 10 were called active.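 Rule for the calls: active = EC50 below 50 µM in the dose-response confirmation; inactive = the rest.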 Not all results are given here. Measured potencies and affinities stand elsewhere.
# Experiment: rescue of cells from ER stress-induced death, primary screen, 384-well, CSM14.1, thapsigargin, ATP luminescence (AID 1222);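 note: death triggered by thapsigargin at about 15 µM added after 2 h compound pretreatment; cell ATP read after overnight thapsigargin exposure of roughly 18 to 22 hours; reference of the scale not given here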
# Details: CSM14.1 thapsigargin-induced death rescue, at 20 µM, hits give high values
row,SMILES,cellular ATP content (survival)
1,O=C(N/N=C/c1ccc(OCC(=O)N2CCCCC2)cc1)c1ccccc1O,2.1% (inactive)
2,CCC1Sc2ccccc2N(CC(=O)NC2CCCC2)C1=O (configuration not stated),-1.6% (inactive)
3,Cc1ccc(C(=O)N/C(=C\c2ccc(Br)cc2)c2nc(=S)[nH][nH]2)cc1,-11.2% (inactive)
4,COc1ccc(OC)c(NC(=O)C2CCC(CNc3c(N4CCC(C)CC4)c(=O)c3=O)CC2)c1 (configuration not stated),1.6% (inactive)
5,O=CN1CCN(C(=O)c2ccc([N+](=O)[O-])cc2)CC1,1.3% (inactive)
6,COc1cccc(C(=O)CSc2nnc(CNS(C)(=O)=O)n2-c2ccc(C)cc2)c1,0.4% (inactive)
7,COCc1ccc([C@@H]2C[C@H]3CN(Cc4ccccc4C)C(=O)[C@]34CCCN24)o1,6.6% (inactive)
8,CCCOC(=O)CN1C(=O)c2ccccc2C1=O,-2.4% (inactive)
9,Cc1ccc(S(=O)(=O)N(CC(=O)N/N=C/c2cccc(Cl)c2)c2cccc3cccnc23)cc1,4.7% (inactive)
10,CCC(Sc1nc(N)cc(=O)[nH]1)C(=O)Nc1cc(C)on1 (configuration not stated),1.6% (inactive)
11,COc1ccc(NC(=O)c2ccccc2NC(=O)CSc2ccc(C)cc2)cc1,4% (inactive)
12,Cc1ccc(C(=O)NNC2CC(=O)N(c3ccc4c(c3)OCCO4)C2=O)cc1 (configuration not stated),-0.8% (inactive)
13,NC(N)=NC(N)=Nc1ccc(SC(F)(F)F)cc1,0.3% (inactive)
14,COc1ccccc1-c1noc(CCC(=O)Nc2cc(C(F)(F)F)ccc2Cl)n1,1% (inactive)
15,O=C(Nc1cccc(-c2cn3cccnc3n2)c1)Nc1ccccc1F,-0.8% (inactive)
16,O=C(NNS(=O)(=O)c1ccccc1)c1ccc(S(=O)(=O)N2CCCCC2)cc1,-2.8% (inactive)
17,CSc1ccc(C(C(C(=O)c2cccs2)N2CCOCC2)N2CCOCC2)cc1 (configuration not stated),-1.7% (inactive)
18,CCCn1c(=O)c2ccccc2n2c(SCC(=O)NCc3cccs3)nnc12,2.6% (inactive)
19,COC(=O)C1=C(N)Oc2cc(C)n(Cc3cccnc3)c(=O)c2C1c1cc(OC)ccc1OC (configuration not stated),-3.1% (inactive)

row,SMILES,cellular ATP content (survival)
1,O=C(COc1ncnc2scc(-c3ccccc3)c12)NC1CCCc2ccccc21 (configuration not stated),-2.4% (inactive)
2,O=c1ccccn1CCOc1ccccc1Cl,0.2% (inactive)
3,CCOC(=O)C1C(=O)C=C(c2ccc(Br)cc2)CC1c1ccco1 (configuration not stated),0.2% (inactive)
4,C[C@@H]1NC(=O)c2cc([N+](=O)[O-])cc(I)c2NCCCC[C@@H](C(N)=O)NC(=O)[C@H](CCC(=O)O)NC1=O,6.5% (inactive)
5,Cc1cc(C)n2nc(-c3ccsc3-n3c(C)ccc3C)cc2n1,6% (inactive)
6,Cn1c(=NC(=O)C2CCN(S(=O)(=O)c3cccs3)CC2)sc2ccccc21,-0.7% (inactive)
7,COC(=O)COc1ccc(S(=O)(=O)N2CCc3ccccc3C2)cc1C,-0.7% (inactive)
8,Cc1ccc(C(=O)/C=C/c2ccc(F)cc2)o1,-13.2% (inactive)
9,O=C(O)CCCn1cc(NC(=O)c2cc(F)c(F)cc2Cl)cn1,-2.1% (inactive)
10,COc1ccccc1CNC(=O)CCNC(=O)Cn1cnc2ccccc2c1=O,0.7% (inactive)
11,CC1(C)CC(=O)C2=C(C1)NC(=O)CC2c1cc2c(cc1Br)OCO2 (configuration not stated),-0.1% (inactive)
12,O=C(N/N=C/c1ccncc1)NC1CCCCC1,-0.5% (inactive)
13,COc1cc(C(=O)Nc2cccc(-c3cn4cccnc4n3)c2)cc(OC)c1OC,-2% (inactive)
14,O=C1c2ccccc2C(=O)C1C1=Nc2ccccc2NC(c2ccccc2)C1 (configuration not stated),4.7% (inactive)
15,Nc1ccc(Cc2nc3cc4ccccc4cc3[nH]2)cc1,-1.5% (inactive)
16,CCc1cccc(C)c1NC(=S)N(Cc1cccnc1)Cc1ccco1,-2.7% (inactive)
17,O=C(COc1ccc(Cl)cc1)N1CCN(C(=O)Cc2ccccc2)CC1,5.3% (inactive)
18,CCOC(=O)N1CCN(C(=O)c2cnn3ccccc23)CC1,2.2% (inactive)
19,O=C(N/N=C/c1cccc(Oc2ccccc2)c1)c1ccccc1Br,0% (inactive)

row,SMILES,cellular ATP content (survival)
1,Cc1cccc(-n2cnc3cc(C(=O)N4CCc5ccccc54)ccc32)c1,-2.1% (inactive)
2,Cc1[nH]nc(Nc2ccc(O)cc2)c1[N+](=O)[O-],-1.1% (inactive)
3,O=C(/C=C/c1ccco1)OCn1nnc2ccccc2c1=O,-0.7% (inactive)
4,Cc1cccc(-c2ncc(CN3CCN(CCC(C)C)C(CCO)C3)cn2)c1 (configuration not stated),0.8% (inactive)
5,COc1ccc(C2N(c3ccc(OC)cc3)C(=S)N3CCCN23)cc1 (configuration not stated),3.3% (inactive)
6,COc1ccccc1NC(=S)N(Cc1ccc(C)cc1)Cc1cccnc1,2.6% (inactive)
7,Cc1ccc(C(=O)NNC(=O)CSc2nnc(-c3ccccc3)n2Cc2ccccc2)cc1,-1.4% (inactive)
8,O=C(CSc1ncnc2nc[nH]c12)N1CCN(c2ccccc2)CC1,0.6% (inactive)
9,CC1CCN(CCC(=O)N/N=C/c2ccc([N+](=O)[O-])cc2)CC1,-1.3% (inactive)
10,CC(C)C(=O)c1cn(CC(=O)N2CCCc3ccccc32)c2ccccc12,0.1% (inactive)
11,O=C(CCCC(=O)N(c1ccc2c(c1)OCCO2)C(C(=O)NC1CCCCC1)c1ccc(F)cc1)Nc1ccccn1 (configuration not stated),-0.3% (inactive)
12,O=C(NC1CCCCC1)C(c1ccc2ncccc2c1)N(Cc1ccco1)C(=O)c1ccc2c(c1)OCCO2 (configuration not stated),14.1% (inactive)
13,O=C(NC1CCCCC1)C(c1ccc2ncccc2c1)N(Cc1ccc2c(c1)OCO2)C(=O)c1cccs1 (configuration not stated),-4% (inactive)
14,O=C(NC1CCCCC1)C(c1ccc2ncccc2c1)N(Cc1ccccc1)C(=O)c1cccs1 (configuration not stated),-2.1% (inactive)
15,O=C(NC1CCCCC1)C(c1ccc2ncccc2c1)N(Cc1ccc(F)cc1)C(=O)c1cccs1 (configuration not stated),-1.3% (inactive)
16,COc1ccc(CN(C(=O)c2nsc(Cl)c2Cl)C(C(=O)NC2CCCCC2)c2ccc(OC)cc2)cc1 (configuration not stated),-2.1% (inactive)
17,COc1ccc(C(C(=O)NC2CCCCC2)N(C(=O)CCCC(=O)Nc2ccccn2)c2ccc3c(c2)OCCO3)cc1 (configuration not stated),3.5% (inactive)
18,O=C(NC1CCCCC1)C(c1ccc2ncccc2c1)N(Cc1cccs1)C(=O)c1cccs1 (configuration not stated),-8.2% (inactive)
19,OC(C#CCN1CCOCC1)(c1ccccc1)C1CC1 (configuration not stated),-0.9% (inactive)
